The campaign covered roughly 85,000 compounds. About 440 (0.52%) showed an effect of 50% or more. This is one part of a sample in which strong results are shown more often than they occur.
Assay: In vitro enzyme assay to detect hydrolysis of chlorophenol red-beta-D-[…] directly proportional to the number of Toxoplasma stably expressing beta-galactosidase
Assay type: functional, organism-based, Toxoplasma gondii
Design: scale not given: in the data most compounds retested in dose-response had high values

CN(C)CC1CNCCO1 (stereo not drawn)
Percent Effect (50 µM): -14.23%

CC(O)C(=O)Nc1ccc(Cl)c(OC(F)F)c1 (stereo not drawn)
Percent Effect (50 µM): -7.05%

CC(=O)c1c(C)nn(CC(=O)Nc2ccc(F)cc2)c1C
Percent Effect (10 µM): 19.31%

Cn1cc(C(=O)NC2CC(C)(C)OC2(C)C)cn1 (stereo not drawn)
Percent Effect (50 µM): 6.396%

CCOc1ccccc1Nc1nc2c(C)nn(C)c2c(=O)n1C
Percent Effect (10 µM): 17.23%

O=C([C@@H]1CCO[C@@H]2CCN(CC3CC3)C[C@H]21)N1CCCC1
Percent Effect (10 µM): -7.409%

Cc1cc(C)n(CC(=O)NCCc2ccc[nH]2)n1
Percent Effect (50 µM): -10.28%

Cc1ccc(-n2ncc3c2CCCC3N)cc1C (stereo not drawn)
Percent Effect (10 µM): 16.25%

CCN1CC2(CC1=O)CN(Cc1ccsc1)CCN(C(=O)C(C)C)C2.O=C(O)C(F)(F)F (stereo not drawn)
Percent Effect (10 µM): -7.478%

c1cn(C2CCNC2)nn1 (stereo not drawn)
Percent Effect (50 µM): -13.42%

Cc1cc(C(=O)Nc2cnn(CC(F)(F)F)c2)nc(N2CCOCC2)n1
Percent Effect (10 µM): 69.43%

CC(C)c1ccc(S(=O)(=O)C(C)C(N)=O)cc1 (stereo not drawn)
Percent Effect (50 µM): -3.645%

CSCC(CCO)NC(=O)c1cc(F)ccc1O (stereo not drawn)
Percent Effect (50 µM): 96.99%

CN1CCCN(CC(=O)NCCCc2ncc[nH]2)CC1
Percent Effect (50 µM): -15.47%

CN(C)CCC1CN(C(=O)CCc2cccs2)CCO1 (stereo not drawn)
Percent Effect (50 µM): -11.11%

CCn1nc(C)c2nnn(CC(=O)Nc3ccccc3)c(=O)c21
Percent Effect (10 µM): 1.414%

NCc1ccc(CN2CCCC2=O)cc1
Percent Effect (50 µM): -14.5%

Cc1cc(CNc2ncnc3c2cnn3C)on1
Percent Effect (50 µM): -29.33%

NCCc1cc(-c2ccncc2)[nH]n1
Percent Effect (50 µM): 52.85%

CC(C)(C)OC(=O)NC[C@@H]1CCC[C@H]1N
Percent Effect (50 µM): -4.138%

NC(=O)OCCNC(=O)c1occc1Br
Percent Effect (50 µM): 5.554%

COC(=O)c1cnc(OC)cn1
Percent Effect (50 µM): 10.7%

CCNC(=O)CN1CCCC(c2nccn2CC)C1 (stereo not drawn)
Percent Effect (50 µM): 95.83%

Cc1ccccc1NC(=O)CCN1CCN(C)CC1
Percent Effect (50 µM): -26.18%

Cc1cc(C(=O)Nc2ccc3c(c2)CC(=O)N3)c(C)o1
Percent Effect (50 µM): 62.73%

CC(CO)(CO)NC(=O)Nc1cc(Br)ccc1F
Percent Effect (50 µM): 12.92%

O=C(c1ccc(O)nc1)N1CCN(C(=O)c2ccc(F)c(F)c2)CC1
Percent Effect (10 µM): 5.066%

Cc1nnc(NC(=O)N(CCO)C2CC2)s1
Percent Effect (50 µM): -4.304%

C[C@@H]1CN(C(=O)c2cc(F)cc(C#N)c2)C[C@]1(C)O
Percent Effect (50 µM): 97.61%

O=C(NC(C1CCNCC1)[C@H]1C[C@H](O)C1)C1CC=CC1 (stereo partly drawn)
Percent Effect (50 µM): -3.099%

OC1CCCN(CCOc2ccccc2)C1 (stereo not drawn)
Percent Effect (50 µM): 1.087%

COCCNc1nnc(SCc2ccc(Br)cn2)s1
Percent Effect (50 µM): 98.42%

CCOc1ccc2ccccc2c1CNCC1CCNCC1.Cl.Cl
Percent Effect (10 µM): 68.87%

O=C(c1cccc(N2CCNC2=O)c1)N1CCOCC1
Percent Effect (50 µM): -16.74%

Cn1cc(CN2C[C@@H]3COC[C@@H](C(=O)N4CCCCO4)[C@@H]3C2)cn1.O=C(O)C(F)(F)F.O=C(O)C(F)(F)F
Percent Effect (10 µM): 0.4992%

Cc1ccc(OCCN2CCOCC2)cc1
Percent Effect (50 µM): -4.655%

CCN(CC)c1nc2nc[nH]c(=O)c2s1
Percent Effect (50 µM): -4.057%

COc1cccc(CNCC2CCOC2)c1 (stereo not drawn)
Percent Effect (50 µM): 52.55%

C[C@@H]1CN(C(=O)c2csc(CN(C)C)n2)C[C@]1(C)O
Percent Effect (50 µM): 11.61%

COc1ccc(C(C)N(C)Cc2c(C3CC3)[nH]c3ncccc23)cc1.Cl (stereo not drawn)
Percent Effect (10 µM): 65.16%

CNc1ncc(C(=O)N2CCCC(Cc3ccccc3OC)C2)s1 (stereo not drawn)
Percent Effect (10 µM): 65.23%

CC(NC(=O)NCCCN1CCCC1=O)c1ccco1 (stereo not drawn)
Percent Effect (50 µM): -1.872%

Cc1noc(C)c1C(=O)N(C)C1CCS(=O)(=O)C1 (stereo not drawn)
Percent Effect (50 µM): -15.63%

CC(NC(=O)c1ccoc1)C(=O)Nc1nccs1 (stereo not drawn)
Percent Effect (50 µM): -8.907%

OC1(c2ccccc2Cl)CCNCC1
Percent Effect (50 µM): 6.16%

O=C1CN(CC(=O)Nc2c(Cl)cccc2Cl)CCN1
Percent Effect (50 µM): 55.2%

CC(C)Sc1ccccc1NS(=O)(=O)N(C)C
Percent Effect (50 µM): 99.92%

COCc1nc(CCN)no1
Percent Effect (50 µM): -5.41%

Cc1cc(CCC(=O)NCCC(N)=O)ccc1Br
Percent Effect (50 µM): -2.096%

CCC(NC(=O)c1cc(N)[nH]n1)c1nc(C)c[nH]1 (stereo not drawn)
Percent Effect (50 µM): 4.795%

O=C(O)C(F)(F)F.O=C([C@@H]1CCO[C@@H]2CCN(CC3CCOCC3)C[C@H]21)N1CCCO1
Percent Effect (10 µM): -19.56%

CC(=O)Nc1ccc(-n2cncn2)nc1
Percent Effect (50 µM): -6.105%

CCC(C)NCCOC (stereo not drawn)
Percent Effect (50 µM): -11.32%

CCN(CC(C)C#N)C(=O)c1sccc1C (stereo not drawn)
Percent Effect (50 µM): 16.85%

CCN1C[C@H](NC(=O)c2ccc(Cl)s2)[C@@H](OC)C1
Percent Effect (50 µM): 2.981%

O=C(Cc1ccccc1)NCc1ccncc1
Percent Effect (50 µM): 2.374%

O=C(CCC1CCCCC1)N1CC[S+]([O-])CC1
Percent Effect (50 µM): -3.074%

CN(C)S(=O)(=O)N1CC(=O)NCC1(C)C
Percent Effect (50 µM): 14.19%

N#Cc1cccc(NC(=O)NC2CCS(=O)(=O)C2)c1 (stereo not drawn)
Percent Effect (50 µM): 1.062%

N#Cc1ccc(CN2CCCC2=O)cc1
Percent Effect (50 µM): 8.336%

CC(C)=CCN1CCOC(Cn2nc(C)cc2C)C1 (stereo not drawn)
Percent Effect (10 µM): 97.95%

CC(CCNC(=O)CCc1cccnc1)n1ccnc1 (stereo not drawn)
Percent Effect (50 µM): -1.131%

N[C@@H]1CC[C@H](C(=O)NCc2csc(N3CCCC3)n2)C1
Percent Effect (50 µM): 62.86%

CC(C)C(CN)N1CCN(C)CC1 (stereo not drawn)
Percent Effect (50 µM): 18.88%

CCc1nnsc1C(=O)N1CCc2sccc2C1
Percent Effect (50 µM): -20.28%

CC(C)CCN1CCN(C(=O)c2nccnc2N)CC1
Percent Effect (50 µM): 0.2706%

CCn1nc(C)c(C(C)NC(=O)c2cccc(NCC(=O)O)c2)c1C (stereo not drawn)
Percent Effect (10 µM): -6.268%

CC1CCCN(Cc2nc(N)nc(N(C)C)n2)C1 (stereo not drawn)
Percent Effect (50 µM): 28.57%

Nc1nc2c(c(NCc3ccncc3)n1)CCCC2
Percent Effect (10 µM): 12.09%

CCCc1nc(NCCCOCC)c2c(n1)c(C)nn2CC
Percent Effect (10 µM): 72.53%

COCCCNC(=O)Nc1cnn(C)c1
Percent Effect (50 µM): 3.712%

CN(C)c1ncccc1N
Percent Effect (50 µM): 1.469%

CCOc1ccc(S(=O)(=O)N(C)Cc2cnn(CC)c2)cc1
Percent Effect (10 µM): 22.15%

CNc1oc(-c2ccc(S(=O)(=O)N(C)C)o2)nc1C#N
Percent Effect (10 µM): 44.93%

CN(C)c1nc(CN)cs1
Percent Effect (50 µM): -3.708%

CNCC(=O)Nc1cc(F)cc(F)c1
Percent Effect (50 µM): 12.71%

CNCC(=O)Nc1cc(Cl)c(OCCOC)c(Cl)c1
Percent Effect (50 µM): -0.6689%

CC(=O)N1CCN(C(=O)CCC(C)C)CC1
Percent Effect (50 µM): -13.31%

CC(=O)Nc1cc(C2CC2)nn1-c1nc(C)c(C)c(=O)[nH]1
Percent Effect (10 µM): -13.24%

CCCn1cnnc1CNC
Percent Effect (50 µM): 0.9072%

CN1Cc2cc(O)ccc2C1=O
Percent Effect (50 µM): 4.771%

CCn1cc(C(=O)NCc2ccc(CNC)cc2)cn1
Percent Effect (50 µM): -1.69%

OCC1CCN(Cc2ccccc2)CC1
Percent Effect (50 µM): -5.201%

COCCC(C)Nc1c[nH]nc1-c1ccccn1 (stereo not drawn)
Percent Effect (50 µM): 4.849%

Cc1cncc(C(=O)Nc2sc(C)cc2C(N)=O)c1
Percent Effect (50 µM): 2.925%

Cc1nc(C2(O)CCCNCC2)sc1CCOc1ccc(F)c(F)c1.Cl (stereo not drawn)
Percent Effect (10 µM): 36.46%

CNS(=O)(=O)N1CCc2ccccc2C1
Percent Effect (50 µM): 30.15%

O=C([C@@H]1CCO[C@@H]2CCN(CC3CC3)C[C@H]21)N1CCCCO1
Percent Effect (10 µM): 96.45%

O=C(C(O)c1ccccc1)N(CCO)Cc1ccsc1 (stereo not drawn)
Percent Effect (50 µM): 11.77%

Cn1ccc(C(=O)N2CCOc3ccccc32)cc1=O
Percent Effect (50 µM): -11.87%

CNS(=O)(=O)c1ccc(C(=O)NCC(C)(C)N(C)C)o1
Percent Effect (50 µM): -2.111%

CN(C)C(=O)C1(N)CCCC1
Percent Effect (50 µM): 3.679%

COc1ccc(C(C)Nc2nc3c(C)nn(C)c3c(=O)n2C)cc1 (stereo not drawn)
Percent Effect (10 µM): 18.77%

COCCC1(CN2CCC(C(N)=O)C2)CCC1 (stereo not drawn)
Percent Effect (50 µM): 68.22%

O=C(NCC(O)C1CC1)c1cccnc1C(F)(F)F (stereo not drawn)
Percent Effect (50 µM): -5.668%

CCOC(=O)CNC(=O)NCCc1ccc(OC)cc1
Percent Effect (50 µM): -17.09%

CNC(=O)NCc1cccnc1OC1CCCC1
Percent Effect (50 µM): 56.84%

Cc1nn(C)c2c(N3CCC(C)CC3)nc(C3CC3)nc12
Percent Effect (10 µM): 6.306%

Cc1cn2c(n1)C(CNCC1=Cc3ccccc3OC1)CCC2 (stereo not drawn)
Percent Effect (10 µM): -4.432%

CCn1cc(C(=O)NCCCC(N)=O)c2ccccc21
Percent Effect (50 µM): -17.15%

CCCc1nc(C)cc(NCCO)n1
Percent Effect (50 µM): 22.28%

CNC1CCN(c2cc(OC)cc(OC)c2)C1 (stereo not drawn)
Percent Effect (50 µM): -16.53%

COc1ccc(-c2cncc(N)c2)cc1CO
Percent Effect (50 µM): 96.02%

Cc1nc(N2CCN(C(=O)C3CCCC3)CC2)c2c(n1)c(C)nn2C
Percent Effect (10 µM): -37.24%

CCCC(N)C(=O)N(C)Cc1cccc(N(C)C)c1 (stereo not drawn)
Percent Effect (50 µM): 89.59%

CCSc1cc(CN)ccn1
Percent Effect (50 µM): -10.09%

Cc1nc(N2CCN(C(=O)C3CC3)CC2)c2c(n1)c(C)nn2C
Percent Effect (10 µM): 0.4782%

CCN(CCCN1CCCC1)C(=O)c1cc[nH]n1
Percent Effect (50 µM): -7.801%

CCNC(=O)c1nnn(Cc2ccccc2)c1OC
Percent Effect (10 µM): -0.1195%

COc1ccccc1C(=O)N1CCN(C2CC2)C(=O)C1
Percent Effect (50 µM): -3.275%

COCC(C)(CCO)NCc1cccc(F)c1 (stereo not drawn)
Percent Effect (50 µM): 2.377%

CCn1nc(C)c2nnn(CC(=O)Nc3cccc(F)c3)c(=O)c21
Percent Effect (10 µM): -2.626%

CN(Cc1cccnc1)C(=O)c1cccc(Cl)c1
Percent Effect (50 µM): 11.97%

Cc1cc(C)n(CCC(=O)NCc2ccccn2)n1
Percent Effect (50 µM): -3.878%

OC1CCN(c2ccnc(NCCc3ccccc3Cl)n2)CC1
Percent Effect (10 µM): -8.745%

CCNC(=O)c1cc2ccccc2n1C
Percent Effect (50 µM): -19.31%

CNCC(=O)Nc1ccccc1OC
Percent Effect (50 µM): 7.8%

CC(NS(=O)(=O)N(C)C)c1ccccc1 (stereo not drawn)
Percent Effect (50 µM): -35.13%

From ChEMBL document CHEMBL3988442, “University of Dundee, Small-Polar-MMV Screening Library” (2021)
